# Results as given in the supplement of paper PMC4466140.
# Columns and labels:
# Assay in all cases: SPOT peptide array binding signal intensity (averaged, normalized) (arbitrary units (background-subtracted, floor 0; scale differs between SH3 domains)); higher = stronger binding of the SH3 domain to the peptide
# SpBzz1-D2 = target: SpBzz1-D2
# Summary of the method: (§1)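 Cellulose membranes carried synthetic 15-mer peptides with cysteines swapped for serines. These were incubated overnight at 4°C with 10 μg/ml of GST-fused SH3 domains from four yeast species in TBS-based blocking buffer. Binding signal, detected with anti-GST antibody and quantified in Genespotter, is the normalized, background-subtracted spot intensity averaged over replicates, in arbitrary units specific to each domain.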
# SpCyk3 = target: SpCyk3
# Summary of the method: as §1
# SpHof1 = target: SpHof1
# Summary of the method: as §1
# SpHof1-2 = target: SpHof1-2
# Summary of the method: as §1
# SpHof1-3 = target: SpHof1-3
# Summary of the method: as §1
# SpHse1 = target: SpHse1
# Summary of the method: as §1
# SpLsb1 = target: SpLsb1
# Summary of the method: as §1
# SpLsb4 = target: SpLsb4
# Summary of the method: as §1
# SpMyo1 = target: SpMyo1
# Summary of the method: as §1
# SpNbp2 = target: SpNbp2
# Summary of the method: as §1
# SpPex13 = target: SpPex13
# Summary of the method: as §1
# SpRvs167 = target: SpRvs167
# Summary of the method: as §1
# SpSla1-D1-D2 = target: SpSla1-D1-D2
# Summary of the method: as §1
# SpSla1-D3 = target: SpSla1-D3
# Summary of the method: as §1
# AgAbp1 = target: AgAbp1
# Summary of the method: as §1
# AgBbc1 = target: AgBbc1
# Summary of the method: as §1
# AgBem1-D1 = target: AgBem1-D1
# Summary of the method: as §1
# AgBzz1-D1 = target: AgBzz1-D1
# Summary of the method: as §1
# AgBzz1-D2 = target: AgBzz1-D2
# Summary of the method: as §1
# AgCyk3 = target: AgCyk3
# Summary of the method: as §1
# AgFus1 = target: AgFus1
# Summary of the method: as §1
# AgHof1 = target: AgHof1
# Summary of the method: as §1
# AgHse1 = target: AgHse1
# Summary of the method: as §1
# AgLsb1 = target: AgLsb1
# Summary of the method: as §1
# AgLsb4 = target: AgLsb4
# Summary of the method: as §1
# AgMyo5 = target: AgMyo5
# Summary of the method: as §1
# AgNbp2 = target: AgNbp2
# Summary of the method: as §1
# AgRvs167 = target: AgRvs167
# Summary of the method: as §1
# AgSho1 = target: AgSho1
# Summary of the method: as §1
# AgSla1-D1-D2 = target: AgSla1-D1-D2
# Summary of the method: as §1
# AgSla1-D3 = target: AgSla1-D3
# Summary of the method: as §1
# CaAbp1-D1 = target: CaAbp1-D1
# Summary of the method: as §1
# CaAbp1-D2 = target: CaAbp1-D2
# Summary of the method: as §1
# CaBbc1 = target: CaBbc1
# Summary of the method: as §1
# CaBem1-D1 = target: CaBem1-D1
# Summary of the method: as §1
# CaBzz1-D1 = target: CaBzz1-D1
# Summary of the method: as §1
# CaBzz1-D2 = target: CaBzz1-D2
# Summary of the method: as §1
# CaCyk3 = target: CaCyk3
# Summary of the method: as §1
# CaFus1 = target: CaFus1
# Summary of the method: as §1
# CaHof1 = target: CaHof1
# Summary of the method: as §1
# CaHse1 = target: CaHse1
# Summary of the method: as §1
# CaLsb1 = target: CaLsb1
# Summary of the method: as §1
# CaLsb4 = target: CaLsb4
# Summary of the method: as §1
# CaMyo5 = target: CaMyo5
# Summary of the method: as §1
# CaNbp2 = target: CaNbp2
# Summary of the method: as §1
# CaRvs167 = target: CaRvs167
# Summary of the method: as §1
# CaRvs167-3 = target: CaRvs167-3
# Summary of the method: as §1
# CaSho1 = target: CaSho1
# Summary of the method: as §1
# CaSla1-D1-D2 = target: CaSla1-D1-D2
# Summary of the method: as §1
# CaSla1-D3 = target: CaSla1-D3
# Summary of the method: as §1
# ScAbp1 = target: ScAbp1
# Summary of the method: as §1
# ScBbc1 = target: ScBbc1
# Summary of the method: as §1
# ScBem1-D1 = target: ScBem1-D1
# Summary of the method: as §1
# ScBzz1-D1 = target: ScBzz1-D1
# Summary of the method: as §1
# ScBzz1-D2 = target: ScBzz1-D2
# Summary of the method: as §1
# ScCyk3 = target: ScCyk3
# Summary of the method: as §1
# ScFus1 = target: ScFus1
# Summary of the method: as §1
# ScHof1 = target: ScHof1
# Summary of the method: as §1
# ScHse1 = target: ScHse1
# Summary of the method: as §1
# ScLsb1 = target: ScLsb1
# Summary of the method: as §1
# ScLsb2 = target: ScLsb2
# Summary of the method: as §1
# ScLsb3 = target: ScLsb3
# Summary of the method: as §1
# ScLsb4 = target: ScLsb4
# Summary of the method: as §1
# ScMyo3 = target: ScMyo3
# Summary of the method: as §1
# ScMyo5 = target: ScMyo5
# Summary of the method: as §1
# ScNbp2 = target: ScNbp2
# Summary of the method: as §1
# ScPex13 = target: ScPex13
# Summary of the method: as §1
# ScRvs167 = target: ScRvs167
# Summary of the method: as §1
# ScSho1 = target: ScSho1
# Summary of the method: as §1
# ScSla1-D1-D2 = target: ScSla1-D1-D2
# Summary of the method: as §1
# ScSla1-D3 = target: ScSla1-D3
# Summary of the method: as §1
# SpAbp1-D1 = target: SpAbp1-D1
# Summary of the method: as §1
# SpBbc1 = target: SpBbc1
# Summary of the method: as §1
# SpBzz1-D1 = target: SpBzz1-D1
# Summary of the method: as §1
binder,measurement,setting,value
VYTRTAFQIPGDDKI,SPOT peptide array binding signal intensity,SpBzz1-D2,≤ 0
same,SPOT peptide array binding signal intensity,SpCyk3,≤ 0
same,SPOT peptide array binding signal intensity,SpHof1,≤ 0
same,SPOT peptide array binding signal intensity,SpHof1-2,≤ 0
same,SPOT peptide array binding signal intensity,SpHof1-3,≤ 0
same,SPOT peptide array binding signal intensity,SpHse1,≤ 0
same,SPOT peptide array binding signal intensity,SpLsb1,68.5
same,SPOT peptide array binding signal intensity,SpLsb4,≤ 0
same,SPOT peptide array binding signal intensity,SpMyo1,3.5
same,SPOT peptide array binding signal intensity,SpNbp2,7
same,SPOT peptide array binding signal intensity,SpPex13,≤ 0
same,SPOT peptide array binding signal intensity,SpRvs167,0.333
same,SPOT peptide array binding signal intensity,SpSla1-D1-D2,2
same,SPOT peptide array binding signal intensity,SpSla1-D3,≤ 0
LFMKGTPEFPKSGFS,SPOT peptide array binding signal intensity,AgAbp1,≤ 0
same,SPOT peptide array binding signal intensity,AgBbc1,12.5
same,SPOT peptide array binding signal intensity,AgBem1-D1,224
same,SPOT peptide array binding signal intensity,AgBzz1-D1,8.5
same,SPOT peptide array binding signal intensity,AgBzz1-D2,7
same,SPOT peptide array binding signal intensity,AgCyk3,≤ 0
same,SPOT peptide array binding signal intensity,AgFus1,479
same,SPOT peptide array binding signal intensity,AgHof1,7
same,SPOT peptide array binding signal intensity,AgHse1,104
same,SPOT peptide array binding signal intensity,AgLsb1,≤ 0
same,SPOT peptide array binding signal intensity,AgLsb4,5
same,SPOT peptide array binding signal intensity,AgMyo5,5
same,SPOT peptide array binding signal intensity,AgNbp2,208
same,SPOT peptide array binding signal intensity,AgRvs167,0.667
same,SPOT peptide array binding signal intensity,AgSho1,248
same,SPOT peptide array binding signal intensity,AgSla1-D1-D2,4
same,SPOT peptide array binding signal intensity,AgSla1-D3,5
same,SPOT peptide array binding signal intensity,CaAbp1-D1,291
same,SPOT peptide array binding signal intensity,CaAbp1-D2,224
same,SPOT peptide array binding signal intensity,CaBbc1,40.5
same,SPOT peptide array binding signal intensity,CaBem1-D1,272
same,SPOT peptide array binding signal intensity,CaBzz1-D1,182
same,SPOT peptide array binding signal intensity,CaBzz1-D2,58.8
same,SPOT peptide array binding signal intensity,CaCyk3,7.5
same,SPOT peptide array binding signal intensity,CaFus1,914
same,SPOT peptide array binding signal intensity,CaHof1,≤ 0
same,SPOT peptide array binding signal intensity,CaHse1,113
same,SPOT peptide array binding signal intensity,CaLsb1,3.5
same,SPOT peptide array binding signal intensity,CaLsb4,196
same,SPOT peptide array binding signal intensity,CaMyo5,40.2
same,SPOT peptide array binding signal intensity,CaNbp2,611
same,SPOT peptide array binding signal intensity,CaRvs167,75
same,SPOT peptide array binding signal intensity,CaRvs167-3,1.5
same,SPOT peptide array binding signal intensity,CaSho1,1200
same,SPOT peptide array binding signal intensity,CaSla1-D1-D2,90
same,SPOT peptide array binding signal intensity,CaSla1-D3,289
same,SPOT peptide array binding signal intensity,ScAbp1,6.5
same,SPOT peptide array binding signal intensity,ScBbc1,≤ 0
same,SPOT peptide array binding signal intensity,ScBem1-D1,16
same,SPOT peptide array binding signal intensity,ScBzz1-D1,20.5
same,SPOT peptide array binding signal intensity,ScBzz1-D2,11.5
same,SPOT peptide array binding signal intensity,ScCyk3,1
same,SPOT peptide array binding signal intensity,ScFus1,738
same,SPOT peptide array binding signal intensity,ScHof1,≤ 0
same,SPOT peptide array binding signal intensity,ScHse1,17.5
same,SPOT peptide array binding signal intensity,ScLsb1,19
same,SPOT peptide array binding signal intensity,ScLsb2,≤ 0
same,SPOT peptide array binding signal intensity,ScLsb3,197
same,SPOT peptide array binding signal intensity,ScLsb4,92.5
same,SPOT peptide array binding signal intensity,ScMyo3,21
same,SPOT peptide array binding signal intensity,ScMyo5,2
same,SPOT peptide array binding signal intensity,ScNbp2,212
same,SPOT peptide array binding signal intensity,ScPex13,394
same,SPOT peptide array binding signal intensity,ScRvs167,32
same,SPOT peptide array binding signal intensity,ScSho1,658
same,SPOT peptide array binding signal intensity,ScSla1-D1-D2,176
same,SPOT peptide array binding signal intensity,ScSla1-D3,490
same,SPOT peptide array binding signal intensity,SpAbp1-D1,52.5
same,SPOT peptide array binding signal intensity,SpBbc1,≤ 0
same,SPOT peptide array binding signal intensity,SpBzz1-D1,140
same,SPOT peptide array binding signal intensity,SpBzz1-D2,16.5
same,SPOT peptide array binding signal intensity,SpCyk3,≤ 0
same,SPOT peptide array binding signal intensity,SpHof1,19
same,SPOT peptide array binding signal intensity,SpHof1-2,18.8
same,SPOT peptide array binding signal intensity,SpHof1-3,78
same,SPOT peptide array binding signal intensity,SpHse1,335
same,SPOT peptide array binding signal intensity,SpLsb1,≤ 0
same,SPOT peptide array binding signal intensity,SpLsb4,629
same,SPOT peptide array binding signal intensity,SpMyo1,22.8
same,SPOT peptide array binding signal intensity,SpNbp2,100
same,SPOT peptide array binding signal intensity,SpPex13,28
same,SPOT peptide array binding signal intensity,SpRvs167,30.8
same,SPOT peptide array binding signal intensity,SpSla1-D1-D2,8
same,SPOT peptide array binding signal intensity,SpSla1-D3,253
NSVPIMPTLPPRPYI,SPOT peptide array binding signal intensity,AgAbp1,≤ 0
same,SPOT peptide array binding signal intensity,AgBbc1,394
same,SPOT peptide array binding signal intensity,AgBem1-D1,102
same,SPOT peptide array binding signal intensity,AgBzz1-D1,21
same,SPOT peptide array binding signal intensity,AgBzz1-D2,≤ 0
same,SPOT peptide array binding signal intensity,AgCyk3,9.5
same,SPOT peptide array binding signal intensity,AgFus1,20.5
same,SPOT peptide array binding signal intensity,AgHof1,118
same,SPOT peptide array binding signal intensity,AgHse1,320
same,SPOT peptide array binding signal intensity,AgLsb1,26
same,SPOT peptide array binding signal intensity,AgLsb4,2370
same,SPOT peptide array binding signal intensity,AgMyo5,71.5
same,SPOT peptide array binding signal intensity,AgNbp2,192
same,SPOT peptide array binding signal intensity,AgRvs167,50.2
same,SPOT peptide array binding signal intensity,AgSho1,21
same,SPOT peptide array binding signal intensity,AgSla1-D1-D2,≤ 0
same,SPOT peptide array binding signal intensity,AgSla1-D3,≤ 0
same,SPOT peptide array binding signal intensity,CaAbp1-D1,≤ 0
same,SPOT peptide array binding signal intensity,CaAbp1-D2,5
same,SPOT peptide array binding signal intensity,CaBbc1,1090
same,SPOT peptide array binding signal intensity,CaBem1-D1,162
same,SPOT peptide array binding signal intensity,CaBzz1-D1,103
same,SPOT peptide array binding signal intensity,CaBzz1-D2,3
same,SPOT peptide array binding signal intensity,CaCyk3,120
same,SPOT peptide array binding signal intensity,CaFus1,293
same,SPOT peptide array binding signal intensity,CaHof1,15
same,SPOT peptide array binding signal intensity,CaHse1,310
same,SPOT peptide array binding signal intensity,CaLsb1,3.25
same,SPOT peptide array binding signal intensity,CaLsb4,2280
same,SPOT peptide array binding signal intensity,CaMyo5,27.5
